High-throughput results as filed in PubChem.
Rows were chosen to be rich in hits. Some 2.6% of all compounds tested hit in one or more screens of this group.
Platelet DG rel = modulates dense granule release in human platelets. human platelet-rich plasma, SFLLRN dense granule ATP release, luminescence. inhibition, %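 (compounds screened at 7.5 µM in platelet-rich plasma)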. actives 0.22% (n = 300,000). AID 1663;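 active = mean replicate score, as percent of positive control, at or above 50; inconclusive = mean below 50 but at least one replicate at or above 50; inactive = mean and every replicate below 50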
Granule exo inh = blocks lytic granule exocytosis; TALL-104 LAMP-1 surface exposure, flow cytometry; cells stimulated with thapsigargin and PMA; inhibition, % at 10 µM; actives 0.66% (n = 360,000);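 active = inhibition above about 55%, limit read from the data; inconclusive = no clear call, values can overlap the other calls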
ABHD5-PLIN5 inh = blocks binding of human ABHD5 to perilipin-5. inhibition, % at 4 µM. Split G. princeps luciferase complementation, luminescence, 4 h. actives 0.78% (n = 360,000);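 active = inhibition above the mean inhibition across every tested compound plus 3 SD, cut at about 22% in these data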;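 note: 0% = DMSO only wells and the 100% control is not disclosed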
Rce1 inh = inhibitors of yeast Ras-converting enzyme | actives 0.27% (n = 290,000) | AID 2563 | yeast membranes, quenched prenylated peptide cleavage fluorescence | calls only;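 active = fall in fluorescence gain of 50% or more versus controls, with final raw signal at or below 3038400; inconclusive = same 50% fall but final raw signal above 3038400; inactive = fall in fluorescence gain under 50%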;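 note: plate controls were neutral control wells for no effect and wells lacking membranes for full effect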
M18AAP inhibitor = PfM18AAP enzyme inhibition; recombinant PfM18AAP, H-Glu-NHMec fluorogenic cleavage; inhibition, % at 7.35 µM; actives 1.2% (n = 290,000);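 active = inhibition above the campaign mean inhibition over all tested compounds plus 3 SD, cut at about 28% in these data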;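 note: 0% = plate median of test compound wells and 100% = 2 mM ZnCl2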
ABHD5-PLIN5 conf = ABHD5-PLIN5 interaction inhibition, confirmed; AID 651612; biochemical ABHD5-PLIN5 interaction, luminescence; actives 67% (n = 2,200); inhibition, % at 4 µM; shares compounds with ABHD5-PLIN5 inh; in the data active = inhibition above about 23%;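 note: 0% = DMSO vehicle wells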
HNF4 split-luc = counter-screen for ABHD5-PLIN5 inhibitors: HNF4 split-luciferase | inhibition, % at 4 µM | HNF4 dimerization, luminescence, biochemical | actives 77% (n = 2,200) | shares compounds with ABHD5-PLIN5 inh;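 active = mean inhibition across replicate wells exceeding the computed hit threshold, cut at about 13% in these data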;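 note: light from luciferase halves that rejoin when HNF4 fusion proteins dimerize; 0% = DMSO only wells and the 100% control is not given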
Target sequence (P41235 whole entry, looked up, the tested form may be a part): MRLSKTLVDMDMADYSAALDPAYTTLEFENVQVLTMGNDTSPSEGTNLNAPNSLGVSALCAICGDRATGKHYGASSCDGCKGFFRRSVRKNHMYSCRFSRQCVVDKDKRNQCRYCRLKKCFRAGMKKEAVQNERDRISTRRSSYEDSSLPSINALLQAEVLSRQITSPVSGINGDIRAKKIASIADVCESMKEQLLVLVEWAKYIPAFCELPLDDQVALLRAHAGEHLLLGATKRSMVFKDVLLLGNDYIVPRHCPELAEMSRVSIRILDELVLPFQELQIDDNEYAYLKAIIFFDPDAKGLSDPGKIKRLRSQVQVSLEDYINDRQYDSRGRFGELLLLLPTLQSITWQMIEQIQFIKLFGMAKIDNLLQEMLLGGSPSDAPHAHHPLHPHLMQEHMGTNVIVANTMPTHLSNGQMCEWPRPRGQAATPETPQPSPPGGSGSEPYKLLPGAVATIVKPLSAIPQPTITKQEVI
Active calls of the source: *; i = inactive; ? = inconclusive; . = no result shown.

SMILES	Platelet DG rel	Granule exo inh	ABHD5-PLIN5 inh	Rce1 inh	M18AAP inhibitor	ABHD5-PLIN5 conf	HNF4 split-luc
CCNC(=O)COc1ccc(Br)cc1Cl	-2	-1	5	i	-3	.	.
Oc1c(C(Nc2nc3ccccc3s2)c2ccco2)ccc2cccnc12 (stereo not given)	-2	11	45*	i	26	20	14*
Cc1cc(C)cc(NC(=O)Cn2nnc(C(=O)NCc3cccs3)c2N)c1	6	-1	-3	i	-8	.	.
CN(C)CCn1cnc2c(c1=N)C(c1ccccc1)c1ccc3ccccc3c1O2 (stereo not given)	3	-5	26*	i	-5	14	0
C=C(CCC(=O)c1ccccc1)C(=O)c1ccccc1	-7	?	32*	i	-16	68*	67*
COC(=O)c1c(NC(=O)CN2CCN(C(=O)c3ccco3)CC2)c2cc(C)ccc2n1C	0	-2	3	i	-5	.	.
O=S(=O)(NC1=NCCCCC1)c1ccc2sc(NS(=O)(=O)c3ccc4ccccc4c3)nc2c1	-20	-2	47*	i	-9	9	-35
O=C(O)c1cn(Cc2ccccc2)c2ccccc2c1=O	-1	4	-1	i	0	.	.
Clc1ccc2nc(-c3ccco3)c(Cc3ccccc3)n2c1	.	46	55*	.	.	58*	72*
Cc1ccc(S(=O)(=O)c2c(N)n(Cc3ccco3)c3nc4ccccc4nc23)cc1	4	13	12	i	9	.	.
O=C(N/N=C/c1sc(N2CCOCC2)nc1-c1ccccc1)c1cccc(S(=O)(=O)N2CCOCC2)c1	-2	-3	-1	i	-10	.	.
Clc1ccc(/C=C/c2ncc[nH]2)c(Cl)c1	5	-10	1	i	5	.	.
N#C/C(=C\c1ccc(N2CCOCC2)o1)c1nc2ccccc2[nH]1	29	0	24*	i	13	29*	51*
COc1ccccc1C=CC(=O)C=Cc1ccccc1OC	.	-3	32*	.	.	72*	45*
CN(C)CCCN(C(=O)CCS(=O)(=O)c1ccccc1)c1nc2cc3c(cc2s1)OCO3	-6	34	26*	i	1	18	49*
COCCCN1CCN(C2Cc3ccccc3Sc3ccc(Cl)cc32)CC1 (stereo not given)	2	8	25*	i	3	17	3
COc1cc(CNCCc2c[nH]c3ccccc23)ccc1OCc1ccc(F)cc1	1	35	33*	i	3	14	-1
Cc1ccc(Oc2c(C(N)=O)cc([N+](=O)[O-])cc2[N+](=O)[O-])cc1	11	26	63*	i	-17	95*	74*
O=C(Cn1sc2ccccc2c1=O)Nc1ccccc1	.	50	64*	.	.	81*	116*
O=C(CC(Nc1ccc(F)cc1)C(=O)O)c1ccccc1 (stereo not given)	11	0	43*	i	-42	38*	89*
Cc1cccc2cc3c(nc12)SC(=NCC1CCCO1)N(Cc1ccco1)C3 (stereo not given)	-1	4	26*	i	-2	43*	77*
COc1ccc(-c2n[nH]c(=S)n2-c2ccc(C)cc2)cc1	1	0	-3	i	16	.	.
Cc1ccccc1-c1ccc(C(=O)NCc2ccccc2)o1	-2	1	-3	i	-2	.	.
Cc1ccc(C)c(NC(=S)NCCc2ccc(F)cc2)c1	-6	-2	4	i	3	.	.
C#CCSc1nc(N)c2c(n1)OC(N)=C(C#N)C2c1cccnc1 (stereo not given)	-5	-2	2	i	-12	.	.
SMILES	Platelet DG rel	Granule exo inh	ABHD5-PLIN5 inh	Rce1 inh	M18AAP inhibitor	ABHD5-PLIN5 conf	HNF4 split-luc
Cc1ccccc1OCCCN1C(=O)C(=O)c2cccc(C)c21	5	6	27*	i	3	49*	48*
O=C(OCC(=O)N1N=C(c2ccc(Cl)cc2)CC1c1ccco1)c1cccnc1 (stereo not given)	.	11	49*	.	.	29*	26*
O=[N+]([O-])c1c(Nc2cccc(O)c2)cc(Cl)c2nonc12	60*	-10	52*	i	-6	71*	95*
Cc1ccc(N=Nc2c(O)[nH]c(=O)[nH]c2=O)cc1S(=O)(=O)Nc1ccc(Br)cc1	.	0	-7	.	.	.	.
N#C/C(=C\c1cc(Cl)c(OCc2ccc(Cl)cc2)c(Cl)c1)C(N)=O	1	.	.	i	-8	.	.
O=S(=O)(Cc1ccc(Cl)cc1)c1ccccc1-c1nnc(-c2ccc(Cl)cc2)o1	-2	-1	31*	i	-8	-2	-3
COC(=O)C1=C(C)NC(=O)/C1=C\c1cc(C)n(-c2cccc(C)c2)c1C	4	-5	7	i	12	.	.
COc1cc(/C=C/C(=O)c2c(O)ccc3c(C)cc(=O)oc23)ccc1O	-43	-6	51*	i	11	61*	64*
O=C(N=Nc1c(O)n(Cc2ccccc2)c2ccccc12)c1ccc(O)cc1	7	24	3	i	-7	.	.
Cc1cccc(Nc2nc(N)nc(CC(=O)CSc3ccc(Cl)cc3)n2)c1	-14	.	.	i	6	.	.
O=C(NCCc1nnc2ccc(NCc3ccccc3Cl)nn12)c1ccccc1	3	-5	52*	i	-11	6	4
Cc1ccc(CN2C(=O)C(=O)c3cc(C)ccc32)cc1	.	0	30*	.	.	25*	43*
CN(Cc1ccco1)C(=O)CCc1nc2sc3c(c2c(=O)[nH]1)CCCC3	0	-4	24*	i	1	26*	43*
Cc1nnc(Sc2cc(NCCCO)c([N+](=O)[O-])c3nonc23)s1	7	11	27*	i	-56	49*	111*
COC(=O)c1cc(S(=O)(=O)NCc2ccccc2OC)cn1C	-1	0	11	i	-3	.	.
CC(=O)Oc1ccc(/C=C2/CCc3ccccc3C2=O)cc1	31	5	-3	i	7	.	.
CCOC(=O)c1c(N)c2cc([N+](=O)[O-])ccc2n1C	36	-6	5	i	1	.	.
CC(=O)OC1CC2C(C)(C)C(=O)C=CC2(C)C2CCC3(C)C(c4ccoc4)OC(=O)C4OC43C12C (stereo not given)	.	-1	24*	.	.	42*	34*
C=C1C(=O)O[C@@H]2[C@H]1[C@@H](OC(=O)/C(C)=C/C)C/C(C)=C\C(=O)/C=C(\C)[C@@H]2O	-4	-6	42*	i	.	62*	72*
CC1=CC(=O)C=CC1=Nc1ccc(N(C)C)cc1	.	84*	86*	.	.	98*	113*
O=C(COC(=O)CN1C(=O)C2CCCCC2C1=O)Nc1ccc(S(=O)(=O)N2CCOCC2)cc1 (stereo not given)	-2	-1	0	i	0	.	.
CC1(C)CC(=O)C2=C(C1)OC1=C(C(=O)CC(C)(C)C1)C2c1ccc(O)cc1O	9	36	87*	i	9	102*	108*
O=C(NC(=S)Nc1ccccc1Cl)c1csnn1	4	-1	-19	i	3	.	.
